Experimental data as given in the supplement of paper PMC10849652.
Targets with a hit are over-represented here; the source holds about 7,900 in all. About 0.6% of all pairs of compound and target were hits.

Experiments:
Experiment in all cases: log2 fold change, soluble protein after heating vs DMSO (PISA); higher = thermal stabilisation; K562 cells, 10 uM, 30 min; active = over 0.2 and 3.5 SD of the protein, either way, in both replicates (recomputed)
IRAK-1-4 Inhibitor I = compound: C1COCCN1CCN2C3=CC=CC=C3N=C2NC(=O)C4=CC(=CC=C4)[N+](=O)[O-] [IRAK-1-4 Inhibitor I]
How it was run: (§1)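 K562 cells at 2×10^6 cells/mL were given 10 μM compound for 30 min. Aliquots then went through 3 min of heating across 48°C-58°C, were pooled, and were extracted in PBS with 0.5% NP-40 at 4°C, and the supernatant after 21,000xg for 90 min was quantified by TMTpro 16plex LC-MS/MS with channel sums equalised. Thermal stability relative to control samples, from duplicates, is given as log2 fold change.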

ibrutinib = compound: C=CC(=O)N1CCC[C@@H](n2nc(-c3ccc(Oc4ccccc4)cc3)c3c(N)ncnc32)C1 [ibrutinib]
How it was run: as §1

[1] = compound: CC(=O)c1cnc2ccc(-c3cc(Cl)c(O)c(Cl)c3)nc2c1N[C@H]1CC[C@H](CN(C)C)CC1
How it was run: as §1

ralimetinib = compound: CC(C)(C)Cn1c(N)nc2ccc(-c3[nH]c(C(C)(C)C)nc3-c3ccc(F)cc3)nc21 [ralimetinib]
How it was run: as §1

[2] = compound: CC(C)(O)CC(=O)NCCn1ccc2ncnc(Nc3ccc(Oc4cccc(C(F)(F)F)c4)c(Cl)c3)c21
How it was run: as §1

[3] = compound: CC(C)C1=C2N=C(C=C(N2N=C1)NCC3=CC=CC=C3)NCCCCCCN
How it was run: as §1

[4] = compound: CC(C)C[C@@H](C=O)NC(=O)[C@H](CC(C)C)NC(=O)[C@H](CC(C)C)NC(=O)OCc1ccccc1
How it was run: as §1

pinometostat = compound: CC(C)N(C[C@H]1O[C@@H](n2cnc3c(N)ncnc32)[C@H](O)[C@@H]1O)[C@H]1C[C@@H](CCc2nc3cc(C(C)(C)C)ccc3[nH]2)C1 [pinometostat]
How it was run: as §1

[5] = compound: CC1=C(C(CC(=O)N1)C2=CC=C(C=C2)C(F)(F)F)C(=O)NC3=C(C=C4C(=C3)C=NN4)F
How it was run: as §1

[6] = compound: CC1=C(C2=C(C=C1)C(=O)C3=CC=CC=C3N2CCCN)C
How it was run: as §1

[7] = compound: CC1=C(C=C(C=C1)NC(=O)C2=CC(=CC=C2)C(C)(C)C#N)NC3=CC4=C(C=C3)N=CN(C4=O)C
How it was run: as §1

[8] = compound: CC1=C(C=C(C=C1)NC(=O)C2=CC(=CC=C2)N(C)C)NC(=O)C3=CC=C(C=C3)O
How it was run: as §1

[9] = compound: CC1=CC=C(C=C1)SC2=C3C=C(SC3=CN=C2)C(=O)N
How it was run: as §1

[10] = compound: CC1=NC(=CC=C1)C2=C(N=C(N2)C(C)(C)C)C3=CC4=NC=CN=C4C=C3
How it was run: as §1

Nexturastat A = compound: CCCCN(Cc1ccc(C(=O)NO)cc1)C(=O)Nc1ccccc1 [Nexturastat A]
How it was run: as §1

vemurafenib = compound: CCCS(=O)(=O)Nc1ccc(F)c(C(=O)c2c[nH]c3ncc(-c4ccc(Cl)cc4)cc23)c1F [vemurafenib]
How it was run: as §1

[11] = compound: CCCS(=O)(=O)Nc1ccc(F)c(C(=O)c2c[nH]c3ncc(Cl)cc23)c1F
How it was run: as §1

[12] = compound: CCCc1cc(C)[nH]c(=O)c1CNC(=O)c1cc(-c2ccnc(N3CCN(C)CC3)c2)cc2c1cnn2C(C)C
How it was run: as §1

givinostat = compound: CCN(CC)Cc1ccc2cc(COC(=O)Nc3ccc(C(=O)NO)cc3)ccc2c1 [givinostat]
How it was run: as §1

barasertib = compound: CCN(CCCOc1ccc2c(Nc3cc(CC(=O)Nc4cccc(F)c4)[nH]n3)ncnc2c1)CCOP(=O)(O)O [barasertib]
How it was run: as §1

Measured: log2 fold change

GALNT1 (UniProt Q10472)
inactive: IRAK-1-4 Inhibitor I -0.106 | ibrutinib 0.023 | [1] -0.002 | ralimetinib 0.101 | [2] 0.018 | [3] 0.048 | [4] -0.141 | pinometostat -0.025 | [5] -0.001 | [6] 0.021 | [7] -0.004 | [8] 0 | [9] 0.03 | [10] 0.067 | Nexturastat A 0.001 | vemurafenib 0.02 | [11] -0.021 | [12] -0.055 | givinostat 0.003 | barasertib 0.007

HDGFL2 (UniProt Q7Z4V5)
UniProt Q7Z4V5, sequence (Q7Z4V5 whole entry, looked up): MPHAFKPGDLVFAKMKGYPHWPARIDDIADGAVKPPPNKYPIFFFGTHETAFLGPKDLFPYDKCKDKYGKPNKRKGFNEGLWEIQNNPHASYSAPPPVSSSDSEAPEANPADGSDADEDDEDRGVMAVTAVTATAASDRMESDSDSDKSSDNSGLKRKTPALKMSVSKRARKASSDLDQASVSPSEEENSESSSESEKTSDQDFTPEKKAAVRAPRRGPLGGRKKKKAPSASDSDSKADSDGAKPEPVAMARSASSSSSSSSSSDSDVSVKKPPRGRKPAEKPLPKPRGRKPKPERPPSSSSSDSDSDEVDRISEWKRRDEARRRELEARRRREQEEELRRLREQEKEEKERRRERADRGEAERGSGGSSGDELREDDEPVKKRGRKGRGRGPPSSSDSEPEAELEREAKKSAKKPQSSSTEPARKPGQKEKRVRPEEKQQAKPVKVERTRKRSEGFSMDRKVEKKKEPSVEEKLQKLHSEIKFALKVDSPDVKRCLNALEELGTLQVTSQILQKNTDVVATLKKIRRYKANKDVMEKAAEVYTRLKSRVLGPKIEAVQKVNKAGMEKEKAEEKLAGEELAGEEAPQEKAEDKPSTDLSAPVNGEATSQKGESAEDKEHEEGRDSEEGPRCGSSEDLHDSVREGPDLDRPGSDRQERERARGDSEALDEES
active: [6] -0.709 | [7] -0.281
inactive: IRAK-1-4 Inhibitor I 0.01 | ibrutinib -0.039 | [1] 0.011 | ralimetinib -0.019 | [2] 0.041 | [3] -0.017 | [4] -0.022 | pinometostat -0.051 | [5] 0.029 | [8] 0 | [9] -0.006 | [10] 0.049 | Nexturastat A 0.063 | vemurafenib -0.022 | [11] 0.007 | [12] -0.078 | givinostat 0.049 | barasertib 0.037

FBXO6 (UniProt Q9NRD1)
UniProt Q9NRD1, sequence (Q9NRD1 whole entry, looked up): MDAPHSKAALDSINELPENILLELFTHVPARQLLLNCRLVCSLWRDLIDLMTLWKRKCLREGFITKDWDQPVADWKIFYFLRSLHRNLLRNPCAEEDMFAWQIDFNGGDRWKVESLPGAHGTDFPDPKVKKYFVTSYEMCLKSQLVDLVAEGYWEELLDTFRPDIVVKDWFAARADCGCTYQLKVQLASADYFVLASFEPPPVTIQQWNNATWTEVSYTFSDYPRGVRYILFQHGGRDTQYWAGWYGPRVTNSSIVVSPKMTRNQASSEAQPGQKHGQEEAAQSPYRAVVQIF
inactive: IRAK-1-4 Inhibitor I -0.015 | ibrutinib 0.015 | [1] -0.068 | ralimetinib 0.004 | [2] -0.127 | [4] -0.046 | pinometostat -0.021 | [5] -0.043 | [6] 0.068 | [7] 0.006 | [8] 0.006 | [9] 0.048 | [10] 0.026 | Nexturastat A -0.04 | vemurafenib 0.044 | [11] 0.014 | [12] -0.01 | givinostat -0.093 | barasertib -0.008
active: [3] 0.437

HRAS (UniProt P01112)
UniProt P01112, sequence (P01112 whole entry, looked up): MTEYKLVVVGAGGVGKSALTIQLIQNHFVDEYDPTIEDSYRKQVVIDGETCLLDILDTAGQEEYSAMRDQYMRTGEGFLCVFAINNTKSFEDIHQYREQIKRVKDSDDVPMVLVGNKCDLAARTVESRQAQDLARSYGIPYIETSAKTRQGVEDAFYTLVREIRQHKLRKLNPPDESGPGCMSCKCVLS
inactive: IRAK-1-4 Inhibitor I 0.093 | ibrutinib 0.143 | [1] 0.065 | ralimetinib 0 | [2] -0.004 | [3] 0.047 | [4] 0.13 | pinometostat -0.059 | [5] -0.013 | [6] -0.121 | [7] -0.042 | [8] -0.065 | [9] -0.031 | [10] 0.096 | Nexturastat A 0.147 | vemurafenib 0.064 | [11] -0.083 | [12] 0.089 | givinostat -0.065 | barasertib 0.063

GCC2 (UniProt Q8IWJ2)
inactive: IRAK-1-4 Inhibitor I -0.046 | ibrutinib -0.023 | [1] 0.105 | ralimetinib 0.131 | [2] 0 | [3] -0.075 | [4] 0.111 | pinometostat 0.198 | [5] 0.085 | [6] -0.091 | [7] -0.004 | [8] -0.012 | [9] -0.016 | [10] -0.031 | vemurafenib 0.025 | [11] 0.01 | [12] 0.073 | givinostat 0.05 | barasertib -0.037
active: Nexturastat A 0.322

IFI30 (UniProt P13284)
inactive: IRAK-1-4 Inhibitor I 0.157 | ibrutinib 0.049 | [1] 0.088 | ralimetinib -0.05 | [2] 0.063 | [3] 0.087 | [4] -0.012 | pinometostat 0.019 | [5] -0.008 | [6] -0.099 | [7] -0.043 | [8] 0.043 | [9] 0.018 | [10] -0.046 | Nexturastat A 0.056 | vemurafenib 0.056 | [11] 0.183 | [12] 0.034 | givinostat 0.018 | barasertib 0.028

HHEX (UniProt Q03014)
UniProt Q03014, sequence (Q03014 whole entry, looked up): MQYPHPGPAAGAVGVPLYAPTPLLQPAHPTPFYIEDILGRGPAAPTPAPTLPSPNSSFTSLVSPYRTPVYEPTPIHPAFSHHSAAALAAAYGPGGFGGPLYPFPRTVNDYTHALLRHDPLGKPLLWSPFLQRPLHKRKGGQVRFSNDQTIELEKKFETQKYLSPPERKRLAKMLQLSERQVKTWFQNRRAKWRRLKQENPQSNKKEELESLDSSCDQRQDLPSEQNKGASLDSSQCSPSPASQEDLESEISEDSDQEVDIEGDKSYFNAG
inactive: IRAK-1-4 Inhibitor I 0.045 | ibrutinib 0.059 | [1] 0.005 | ralimetinib -0.059 | [2] -0.064 | [3] -0.113 | [4] 0.189 | pinometostat -0.075 | [5] 0.086 | [6] -0.074 | [7] -0.03 | [8] 0.045 | [9] -0.009 | [10] -0.055 | Nexturastat A 0.05 | vemurafenib -0.081 | [11] 0 | [12] 0.026 | givinostat -0.026 | barasertib -0.003

GBF1 (UniProt Q92538)
UniProt Q92538, sequence (Q92538 whole entry, looked up): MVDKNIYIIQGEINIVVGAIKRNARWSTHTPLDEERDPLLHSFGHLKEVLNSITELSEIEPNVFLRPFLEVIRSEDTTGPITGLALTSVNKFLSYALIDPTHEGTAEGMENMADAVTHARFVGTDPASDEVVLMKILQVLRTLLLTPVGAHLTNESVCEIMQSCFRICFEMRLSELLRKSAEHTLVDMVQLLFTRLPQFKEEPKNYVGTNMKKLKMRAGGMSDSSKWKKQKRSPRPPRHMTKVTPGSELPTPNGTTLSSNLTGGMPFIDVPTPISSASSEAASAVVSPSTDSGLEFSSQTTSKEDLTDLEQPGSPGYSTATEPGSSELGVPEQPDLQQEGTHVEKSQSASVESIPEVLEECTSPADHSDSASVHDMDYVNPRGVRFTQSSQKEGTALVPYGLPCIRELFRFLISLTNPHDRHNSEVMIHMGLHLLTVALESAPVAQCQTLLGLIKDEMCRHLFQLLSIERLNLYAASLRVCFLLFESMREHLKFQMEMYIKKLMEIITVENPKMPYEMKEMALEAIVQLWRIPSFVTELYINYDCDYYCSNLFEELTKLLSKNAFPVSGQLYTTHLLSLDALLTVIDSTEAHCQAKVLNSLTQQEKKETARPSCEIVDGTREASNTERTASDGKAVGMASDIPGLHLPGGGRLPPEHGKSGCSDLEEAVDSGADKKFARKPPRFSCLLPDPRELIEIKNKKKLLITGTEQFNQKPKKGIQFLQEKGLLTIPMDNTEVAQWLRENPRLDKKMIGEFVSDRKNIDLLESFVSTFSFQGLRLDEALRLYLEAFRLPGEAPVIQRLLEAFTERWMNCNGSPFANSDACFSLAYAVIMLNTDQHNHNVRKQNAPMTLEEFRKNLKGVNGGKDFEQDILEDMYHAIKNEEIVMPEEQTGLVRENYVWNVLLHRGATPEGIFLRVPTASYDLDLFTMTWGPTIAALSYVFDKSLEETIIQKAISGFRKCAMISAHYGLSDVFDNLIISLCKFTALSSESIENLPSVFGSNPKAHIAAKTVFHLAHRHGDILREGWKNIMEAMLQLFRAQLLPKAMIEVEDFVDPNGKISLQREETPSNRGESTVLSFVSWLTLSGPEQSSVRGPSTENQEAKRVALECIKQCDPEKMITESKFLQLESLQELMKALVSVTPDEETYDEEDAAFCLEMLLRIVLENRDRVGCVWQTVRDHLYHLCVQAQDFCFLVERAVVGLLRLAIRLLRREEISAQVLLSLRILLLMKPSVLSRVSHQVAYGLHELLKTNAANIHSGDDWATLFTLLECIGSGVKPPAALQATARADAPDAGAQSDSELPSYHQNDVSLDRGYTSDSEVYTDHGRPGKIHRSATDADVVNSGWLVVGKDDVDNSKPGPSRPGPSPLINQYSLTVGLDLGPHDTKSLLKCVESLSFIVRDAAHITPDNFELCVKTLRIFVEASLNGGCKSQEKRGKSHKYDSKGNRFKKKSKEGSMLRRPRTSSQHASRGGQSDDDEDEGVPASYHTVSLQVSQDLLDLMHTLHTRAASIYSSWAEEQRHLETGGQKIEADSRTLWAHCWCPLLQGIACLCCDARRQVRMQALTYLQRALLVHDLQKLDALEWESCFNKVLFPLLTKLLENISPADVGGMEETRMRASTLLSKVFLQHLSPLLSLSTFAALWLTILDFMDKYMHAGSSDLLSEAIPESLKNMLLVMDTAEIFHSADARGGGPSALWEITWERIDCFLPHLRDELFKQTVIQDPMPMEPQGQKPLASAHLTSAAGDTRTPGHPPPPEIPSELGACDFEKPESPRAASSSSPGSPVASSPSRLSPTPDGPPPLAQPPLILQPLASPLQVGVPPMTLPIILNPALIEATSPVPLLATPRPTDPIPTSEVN
inactive: IRAK-1-4 Inhibitor I -0.033 | ibrutinib -0.049 | [1] -0.044 | ralimetinib 0.017 | [2] -0.05 | [3] -0.088 | [4] 0.015 | pinometostat 0.115 | [5] -0.016 | [6] 0.007 | [7] -0.049 | [8] -0.071 | [9] -0.012 | [10] -0.028 | Nexturastat A 0.078 | vemurafenib 0.028 | [11] 0.059 | [12] 0.014 | givinostat 0.07 | barasertib 0.028

GALNT4 (UniProt Q8N4A0)
UniProt Q8N4A0, sequence (Q8N4A0 whole entry, looked up): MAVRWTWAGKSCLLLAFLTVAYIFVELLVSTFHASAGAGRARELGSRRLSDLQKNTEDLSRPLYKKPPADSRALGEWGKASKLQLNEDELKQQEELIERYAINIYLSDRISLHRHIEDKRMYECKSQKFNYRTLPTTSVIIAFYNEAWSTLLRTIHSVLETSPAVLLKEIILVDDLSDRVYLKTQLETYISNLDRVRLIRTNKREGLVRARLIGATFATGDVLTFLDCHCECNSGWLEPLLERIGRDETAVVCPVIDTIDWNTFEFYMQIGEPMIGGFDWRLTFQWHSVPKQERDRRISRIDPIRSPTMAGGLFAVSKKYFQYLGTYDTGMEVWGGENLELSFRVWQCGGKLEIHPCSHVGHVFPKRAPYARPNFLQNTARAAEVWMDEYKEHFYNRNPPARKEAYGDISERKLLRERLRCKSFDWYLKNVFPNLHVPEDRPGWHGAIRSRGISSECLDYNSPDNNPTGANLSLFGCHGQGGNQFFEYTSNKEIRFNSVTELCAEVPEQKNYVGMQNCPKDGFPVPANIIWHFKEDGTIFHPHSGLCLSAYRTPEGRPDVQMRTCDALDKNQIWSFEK
active: [2] -0.41
inactive: IRAK-1-4 Inhibitor I 0.038 | ibrutinib 0.011 | [1] -0.061 | ralimetinib -0.003 | [3] -0.041 | [4] -0.002 | pinometostat 0.014 | [5] -0.004 | [6] 0.072 | [7] 0.008 | [8] 0.017 | [9] -0.029 | [10] 0.013 | Nexturastat A -0.049 | vemurafenib -0.037 | [11] -0.001 | [12] -0.01 | givinostat 0.005 | barasertib 0.011

HTATIP2 isoform 3 (UniProt Q9BUP3)
inactive: IRAK-1-4 Inhibitor I 0.007 | ibrutinib 0.003 | [1] -0.034 | ralimetinib 0.077 | [3] -0.182 | [4] -0.021 | pinometostat 0.006 | [5] -0.017 | [6] 0.025 | [7] 0.065 | [8] -0.093 | [9] 0.011 | [10] -0.007 | Nexturastat A -0.14 | vemurafenib 0.057 | [11] 0.039 | [12] 0.059 | givinostat 0.012 | barasertib 0.041
active: [2] 0.651

GTF3C5 isoform 3 (UniProt Q9Y5Q8)
inactive: IRAK-1-4 Inhibitor I -0.028 | ibrutinib 0.046 | [1] 0.047 | ralimetinib 0.01 | [2] -0.025 | [3] -0.293 | [4] 0.083 | pinometostat 0.109 | [5] 0.147 | [6] -0.171 | [7] 0.058 | [8] -0.022 | [9] 0.088 | [10] 0.007 | Nexturastat A 0.136 | vemurafenib 0.101 | [11] 0.056 | [12] 0.061 | givinostat 0.045 | barasertib 0.08

HIST2H2BF isoform 2 (UniProt Q5QNW6)
active: Nexturastat A 0.78
inactive: IRAK-1-4 Inhibitor I -0.165 | ibrutinib 0.148 | [1] -0.054 | ralimetinib 0.162 | [2] 0 | [3] -0.047 | [4] 0.226 | pinometostat 0.422 | [5] 0.002 | [6] 0.601 | [7] -0.094 | [8] -0.034 | [9] -0.202 | [10] -0.009 | vemurafenib -0.284 | [11] 0.529 | [12] 0.1 | givinostat 0.331 | barasertib -0.157

GLUD1 (UniProt P00367)
UniProt P00367, sequence (P00367 whole entry, looked up): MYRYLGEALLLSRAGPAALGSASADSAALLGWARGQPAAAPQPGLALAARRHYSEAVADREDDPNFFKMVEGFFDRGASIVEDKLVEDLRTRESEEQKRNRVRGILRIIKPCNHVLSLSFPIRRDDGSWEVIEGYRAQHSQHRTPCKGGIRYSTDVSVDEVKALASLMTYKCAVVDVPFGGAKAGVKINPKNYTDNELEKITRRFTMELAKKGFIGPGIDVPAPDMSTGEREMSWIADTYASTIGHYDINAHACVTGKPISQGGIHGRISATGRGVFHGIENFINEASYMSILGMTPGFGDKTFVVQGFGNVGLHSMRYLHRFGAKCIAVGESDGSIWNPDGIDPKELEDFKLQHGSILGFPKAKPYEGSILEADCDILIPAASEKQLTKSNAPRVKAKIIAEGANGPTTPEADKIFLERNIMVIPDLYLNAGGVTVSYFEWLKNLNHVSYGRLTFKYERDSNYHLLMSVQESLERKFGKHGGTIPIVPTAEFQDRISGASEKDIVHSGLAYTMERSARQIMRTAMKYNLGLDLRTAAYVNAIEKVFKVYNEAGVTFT
inactive: IRAK-1-4 Inhibitor I 0.02 | ibrutinib 0.04 | [1] 0.068 | ralimetinib 0.023 | [2] -0.038 | [3] -0.049 | [4] 0.012 | pinometostat 0.023 | [5] -0.076 | [6] 0.125 | [7] 0.179 | [8] -0.007 | [9] -0.054 | [10] -0.011 | Nexturastat A -0.063 | vemurafenib -0.012 | [11] -0.02 | [12] 0.136 | givinostat -0.062 | barasertib -0.007

GPKOW (UniProt Q92917)
inactive: IRAK-1-4 Inhibitor I -0.016 | ibrutinib -0.005 | [1] -0.172 | ralimetinib -0.08 | [2] -0.026 | [3] -0.184 | [4] 0.006 | pinometostat 0.047 | [5] -0.034 | [6] 0.056 | [7] 0.053 | [8] -0.033 | [9] 0.062 | [10] 0.055 | Nexturastat A -0.106 | vemurafenib 0.009 | [11] 0.07 | [12] -0.058 | givinostat 0.084 | barasertib 0.027

HNRNPH1 (UniProt P31943)
UniProt P31943, sequence (P31943 whole entry, looked up): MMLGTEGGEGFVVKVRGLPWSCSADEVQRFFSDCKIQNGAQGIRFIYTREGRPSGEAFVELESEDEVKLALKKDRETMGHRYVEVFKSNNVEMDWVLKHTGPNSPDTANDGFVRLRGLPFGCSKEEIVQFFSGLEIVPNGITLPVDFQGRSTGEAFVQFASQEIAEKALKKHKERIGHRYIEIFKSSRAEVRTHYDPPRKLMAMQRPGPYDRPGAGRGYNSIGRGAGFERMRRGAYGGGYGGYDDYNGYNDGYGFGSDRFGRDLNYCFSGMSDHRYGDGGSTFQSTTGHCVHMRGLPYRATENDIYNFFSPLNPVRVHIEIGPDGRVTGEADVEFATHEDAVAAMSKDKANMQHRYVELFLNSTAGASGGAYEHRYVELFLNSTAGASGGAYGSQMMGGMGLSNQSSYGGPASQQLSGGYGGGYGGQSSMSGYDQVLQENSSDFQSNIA
active: [3] -0.427
inactive: IRAK-1-4 Inhibitor I -0.032 | ibrutinib 0.048 | [1] -0.176 | ralimetinib -0.018 | [2] 0 | [4] 0.131 | pinometostat 0.031 | [5] 0.011 | [6] -0.045 | [7] 0.077 | [8] -0.044 | [9] 0.005 | [10] 0.047 | Nexturastat A 0.201 | vemurafenib 0.086 | [11] 0.144 | [12] 0.029 | givinostat 0.115 | barasertib 0.05

HADHA (UniProt P40939)
inactive: IRAK-1-4 Inhibitor I -0.001 | ibrutinib 0.175 | [1] -0.358 | ralimetinib 0.058 | [2] -0.132 | [3] 0.43 | [4] -0.116 | pinometostat -0.064 | [5] -0.125 | [6] 0.054 | [7] 0.307 | [8] -0.203 | [9] 0 | [10] -0.022 | Nexturastat A -0.1 | vemurafenib -0.017 | [11] -0.006 | [12] 0.1 | givinostat 0.044 | barasertib -0.013
